Screen size: about 350,000 compounds; about 7,000 (2%) were called active. The full list was thinned out, with actives kept by preference. A number with no mark means an inactive call. Cut-off read from the data, not from the text of the source: active = activation above about 40%; inconclusive = no clear call, values can overlap the other calls; inactive = below that.

The test is described as follows: raisers of Bmi1 knock-in reporter signal – mouse ES cells, Bmi1 luciferase knock-in, single point, esBAF inhibitor project, primary screen (AID 602393).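 Note: 0% = median of the plate's neutral control wells and 100% = double that signal; a rise in the Bmi1 reporter signal indicates esBAF inhibition.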 The following applies: 24 h, at 12.5 µM, active compounds read high, 100% = twice the neutral-well signal.
Regarding `CCOC(=O)Cc1csc(NC(NC(=O)OCC)(C(F)(F)F)C(F)(F)F)n1`, the reporter increase is -0.744%.

Consider `O=C(Nc1ccc(Cl)cc1)c1csc([C@H]2C[C@H](O)[C@@H](CO)O2)n1`, for which the reporter increase was 67.4% (active).

Consider `COc1ccc(NC2=CC(=S)NC(C)(C)C2)cc1`, for which the reporter increase is 1.51%. The value for `CCN1C(=O)/C(=C2\SC(N3CCCCC3)=NC2=O)c2ccccc21` was 65% (active); that for `Cc1ccc(-c2nnc(SC(C)C#N)n2N)cc1` (stereo unspecified) was 0.696%; that for `O=C(c1ccco1)N1CCN(C(=O)c2cc(-c3ccccc3F)no2)CC1` was 66.3% (active). The same measure for `C[C@@H]1CN([C@@H](C)CO)C(=O)c2cc(NC(=O)Nc3ccc4c(c3)OCO4)ccc2O[C@@H](C)CCCCO[C@H]1CN(C)C(=O)Nc1ccc(C(F)(F)F)cc1`: 0.715%; for `COc1cc(OC)cc(C(=O)NNC(=O)Cc2cccs2)c1`: 3.48%; for `CCN1[C@@H]2c3cccc(=O)n3C[C@H]1[C@H](CO)[C@H]2C(=O)NC1Cc2ccccc2C1`: -2%. The same measure for `COc1ccc(C2CC(=O)NC(=O)C2)cc1`: -4.89%; for `C[C@@H](O)C#Cc1ccc([C@H]2[C@H](CO)N3CCCCN(C(=O)c4ccc5c(c4)OCO5)C[C@@H]23)cc1`: -3.75%; for `Cc1nonc1NC(=O)CSc1nc2ccccc2cc1C#N`: 36.1%.

In the case of `O=c1c2cc(Br)ccc2nc(-c2cccc(Cl)c2)n1O`, the reporter increase is -7.05%. The value for `c1ccc2c(c1)CCc1snnc1-2` was -3.35%; that for `CC(C)c1c(C(=O)N/N=C/c2ccc(-c3ccccc3)cc2)nnn1-c1nonc1N` was -2.09%.

For the molecule `O=C(CN1CCCSc2ccccc21)N1CCN(S(=O)(=O)c2ccccc2)CC1`, the reporter increase was 3.15%.

Turning to `CCc1nnc(SCc2cccc(F)c2)nc1CC`, the reporter increase was -1.92%. The value for `Cc1ccc(C(=O)COC(=O)c2cccc(N3C(=O)c4c(C)nc5ccccc5c4C3=O)c2)cc1C` was 21.8% (active); that for `COCCCN1C(=O)c2ccc(C(=O)OCC(=O)NCc3ccccc3OC)cc2C1=O` was -0.788%. The same measure for `COc1ccc(S(=O)(=O)N(C)C[C@H]2Oc3c(NS(=O)(=O)c4ccc(F)cc4)cccc3C(=O)N([C@H](C)CO)C[C@H]2C)cc1`: 0.834%.

For `COCC(=O)Nc1ccc2c(c1)C(=O)N(C)[C@@H]1CC[C@@H](CC(=O)NCCCN(C)C)O[C@@H]1CO2`, the reporter increase is 12.8%. With `COC(=O)C1CCN(C(=O)c2cc(=O)[nH]c3ccccc23)CC1`, the reporter increase was -0.707%. On to `O=C(CNC(=O)c1ccc2ccccc2c1)Nc1ncccc1O`, for which the reporter increase was 51.4% (active). Consider `CC(Oc1cccc(NC(=O)c2cccs2)c1)C(=O)c1ccccc1` (stereo unspecified), for which the reporter increase is 5.41%. The same measure for `COc1ccc(Nc2ccc3ccccc3c2)cc1`: 119% (active); for `CCC(=O)N1CCCCN2[C@H](C1)[C@@H](c1ccc(C#CCOC)cc1)[C@@H]2CO`: 3.27%. The value for `CCCN1[C@H](C(=O)NCC)[C@@H](CO)[C@@H]2Cn3c(ccc(C4=CCCC4)c3=O)[C@@H]21` was -2.59%.

In the case of `COc1ccc(NC(=O)Nc2ccc3c(c2)CC(=O)N([C@@H](C)CO)C[C@@H](C)[C@H](CN(C)C(=O)NC2CCCCC2)O3)cc1`, the reporter increase was 3.44%. The same measure for `C[C@H](CO)N1C[C@H](C)[C@H](CN(C)S(=O)(=O)c2cn(C)cn2)Oc2c(NC(=O)C3CCOCC3)cccc2C1=O`: -1.13%. The value for `CC(C)CC#Cc1cnc2c(c1)C(=O)N([C@@H](C)CO)C[C@H](C)[C@@H](CN(C)Cc1ccccc1C(=O)O)O2` was -9.83%; that for `Clc1ccc(-c2csc(-c3ccncc3)n2)cc1` was 51.5% (active); that for `O=C(C1CCOCC1)N1C[C@H]2[C@@H](c3ccccc31)[C@@H](CO)N2Cc1ccccc1F` was 0.141%. With `O=C1c2ccccc2C(=O)N1CCOc1ccc(F)cc1`, the reporter increase is 60.3% (active). The value for `CN(C)c1ccc(CSc2ccccc2)cc1` was 75.8% (active); that for `C[C@@H]1CN([C@H](C)CO)C(=O)c2cc(NC(=O)Cn3cnnn3)ccc2O[C@@H]1CN(C)CC1CC1` was -4.62%.

`CC(Cc1cccs1)NC(=O)NC1CCCCC1` (stereo unspecified): the reporter increase is 17.1%. The value for `COc1ccc(-n2nc(C(=O)NCC(=O)N3CCCCCC3)c3ccccc3c2=O)cc1Cl` was 47.6% (active).

Regarding `COC(=O)c1cc(OC)c(OC)cc1NC(=O)CSc1ccc(C)cc1`, the reporter increase is -15.9%.

Consider `Cc1noc(C)c1NC(=O)Nc1ccc2c(c1)C(=O)N([C@@H](C)CO)C[C@H](C)[C@@H](CN(C)Cc1ccncc1)OCCCC[C@@H](C)O2`, for which the reporter increase was -7.33%.

`C[C@H](CO)N1C[C@H](C)[C@@H](CN(C)Cc2cccc3c2OCCCO3)OCc2cn(nn2)CCCC1=O`: the reporter increase was -0.925%.

For `Cc1ccc(C)c(N2CCN(C(=O)CCc3nc4ccccc4[nH]3)CC2)c1`, the reporter increase was 10.7%. On to `Cc1nn(CC(=O)NCC2CCCO2)c(=O)c2cc3ccccc3n12` (stereo unspecified), for which the reporter increase is -0.752%. The same measure for `O=[N+]([O-])c1ccc(N2CCOCC2)cc1`: 6.61%; for `Cn1c(COc2ccc(Cl)cc2)nc2ccccc2c1=O`: 12.6%. `COCCNC(=O)c1ccc2nc(Cc3ccc(OC)c(OC)c3)oc2c1`: the reporter increase is 48.6% (active).

Regarding `C[C@@H]1CN([C@H](C)CO)C(=O)CCCn2cc(nn2)CO[C@@H]1CN(C)C(=O)c1ccc2ccn(C)c2c1`, the reporter increase is -1.71%. In the case of `CCOC(=O)CC1(NC(=O)c2cc(COc3cncc(Cl)c3)on2)CCCCC1`, the reporter increase was 2.06%. Regarding `O=C(C[C@@H]1CC[C@@H]2[C@H](COC[C@@H](O)CN2Cc2cc(F)cc(F)c2)O1)NCc1cccc(F)c1`, the reporter increase was 4.76%.

Turning to `O=C(OCCN1C(=O)c2ccccc2C1=O)Oc1ccccc1`, the reporter increase was -11.2%. Regarding `C[n+]1cc(-c2ccccc2)oc1-c1ccccc1`, the reporter increase was 51.8% (active).

Regarding `COc1ccc(CNC(=O)c2ccc3oc(C(C)C)nc3c2)cc1`, the reporter increase is 47.5% (active).

For `COc1cc(-n2c(C)nc3cc(C(=O)NCc4ccco4)ccc32)cc(OC)c1OC`, the reporter increase was -1.78%. The value for `CCCNC(=O)C[C@@H]1CC[C@H]2[C@H](COc3ccc(NS(=O)(=O)c4ccccc4C)cc3C(=O)N2C)O1` was 0.502%; that for `CC1CC(C)CN(CCCNC(=O)c2csc3c2CCCCC3)C1` (stereo unspecified) was -0.645%; that for `COC(=O)CCC(=O)N1CCCC(CO)(Cc2ccccc2)C1` (stereo unspecified) was 88.3% (active).

For the molecule `COc1cccc(NC(=O)C(=O)c2cn(CC(=O)N3CCOCC3)c3ccccc23)c1`, the reporter increase is 20.7%.

Regarding `Cc1nn(-c2ccc([N+](=O)[O-])cc2)c(N)c1-c1ccccc1`, the reporter increase was 49.1% (active).

Consider `Cc1csc(NC(=O)C2CCN(S(=O)(=O)c3ccccc3)CC2)n1`, for which the reporter increase is -5.46%. The value for `COc1cccc(C(=O)Nc2cc3c(cc2Br)OCCCO3)c1` was 82% (active). The value for `CCCn1nnc(NC(=O)COc2ccc(CC)cc2)n1` was -6.66%; that for `CO[C@@H]1CN(C)C(=O)c2cc(NC(=O)c3ccc(F)cc3)ccc2OC[C@H](C)NC[C@@H]1C` was 2.56%. The same measure for `COc1cccc(S(=O)(=O)Nc2ccc3c(c2)[C@@H]2C[C@@H](CC(=O)NC4CCCCC4)O[C@H](CO)[C@@H]2O3)c1`: 9.31%; for `O=C(Nc1ccc2c(c1)OCCO2)C(C1CC1)N1CCC(Cc2ccccc2)CC1` (stereo unspecified): -12.5%.

Turning to `COc1ccc(C(=O)C2CCCN(C(=O)c3cc(C)on3)C2)cc1F` (stereo unspecified), the reporter increase is -6.1%. The value for `O=C(C[C@H]1C=C[C@@H](NC(=O)C2CC2)[C@H](CO)O1)NCC1CC1` was -2.61%; that for `CO[C@@H](CN(C)S(=O)(=O)c1cccc(Cl)c1)[C@H](C)CN([C@H](C)CO)S(=O)(=O)c1cccc(Cl)c1` was 6.95%; that for `C[C@@H]1CCCCO[C@H](CN(C)S(=O)(=O)c2cn(C)cn2)[C@H](C)CN([C@H](C)CO)C(=O)c2cc(N(C)C)ccc2O1` was -3.59%.

Turning to `CCCN(C)C[C@@H]1Oc2cc(C#Cc3ccc(F)cc3)ccc2S(=O)(=O)N([C@H](C)CO)C[C@H]1C`, the reporter increase is -2.93%.

`N#CC(=C1CCCC1)c1nc(-c2ccc(Cl)cc2)cs1`: the reporter increase is 58.5% (active). The value for `O=C(CN1CCCSc2ccccc21)N1CCN(S(=O)(=O)c2cccc(F)c2)CC1` was 2.16%; that for `C[C@@H]1CN([C@H](C)CO)C(=O)c2cc(-c3cccc(C#N)c3)cnc2O[C@H]1CN(C)C(=O)C1CCC1` was -9.7%; that for `COc1ccccc1N1CCN(/N=C\C(Br)=C\c2ccccc2)CC1` was 24.6%. In the case of `CO[C@H]1CN(C)C(=O)c2ccc(NC(=O)c3cccc(F)c3)cc2OC[C@H](C)N(CC2CC2)C[C@@H]1C`, the reporter increase is 9.27%. The same measure for `CC(OC(=O)/C=C/c1ccccc1)C(=O)Nc1ccc(C(N)=O)cc1` (stereo unspecified): -2.08%; for `COc1cccc(C(=O)Nc2cccnc2)c1OC`: 0.381%; for `CC(C)C#Cc1ccc2c(c1)O[C@@H](CN(C)C(=O)C1CC1)[C@H](C)CN([C@H](C)CO)S2(=O)=O`: 3.19%.

Take `COc1ccc(C2=NN(C(=O)CSc3nc(=O)n4ccc(C)cc4n3)C(c3ccc(C)cc3)C2)cc1` (stereo unspecified): the reporter increase is 9.03%. The same measure for `COc1ccc(OCc2cc(C(=O)NCC3(C)COC3)no2)c(Cl)c1`: 42.9% (active).

With `COc1ccc(C(=O)Nc2cc(C)c(NC(=O)c3ccccc3OC)cn2)cc1`, the reporter increase is 34.2%. For the molecule `NS(=O)(=O)c1ccc2nc(NC(=O)C3=COCCO3)sc2c1`, the reporter increase was -2.59%. The value for `O=C(C[C@@H]1CC[C@H]2NC[C@H](O)COC[C@@H]2O1)NCCN1CCCCC1` was 6.52%.

The values are drawn from PubChem BioAssay AID602393 (Broad Institute, 2012).
